Source: PubChem
PI5P4K alpha inh – inhibitors of human PI5P4K alpha; P48426; PI5P4Kalpha enzyme, ADP-Glo luminescence, 60 min; hits give low values; max response, %; actives 1.2% (n = 330,000); AID 652105; active = max response of -50% or lower; inconclusive = between -30% and -50%; inactive = -30% or higher; also: value at the top dose of about 77 µM
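qHTS, 1536-well: enzyme/substrate mix, compound by pin tool, 5 microM ATP final; RT 60 min; ADP-Glo reagents 1 (45 min) then 2 (30 min); luminescence.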
PI4K2A block – blocks human PI4K2A kinase activity | Q9BTU6 | purified PI4K2A, ADP-Glo luminescence, 1 h; hits give low values | activity change, negative = inhibition, % at 76.9 µM | actives 0.13% (n = 420,000) | AID 1346378; in the data active = activity change below about -50%; inconclusive = mostly about -30% to -49%
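ADP-Glo luminescence measured ADP generated by PI4K2A enzyme (4 ug/mL before mixing) with 1.2 mM PI substrate (pre-mix) and 300 microM ATP (pre-mix). Tris pH7.5 buffer with MgCl2, Triton X-100; 1 h reaction at ambient temperature.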
Pol kappa inh-1 – blocks human DNA polymerase kappa activity. Potency, µM (doses to about 107 µM), most hits filed as inhibitors. Q9UBT6. actives 0.53% (n = 400,000). purified Pol kappa, fluorescent DNA synthesis assay, 10 min
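Readout: fluorescence, taken kinetically at 0 and 10 min. Conditions: 10 nM Pol kappa, 15 min RT compound preincubation, 50 nM substrate final. Controls: enzyme-free buffer wells.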
Pol eta inh-1 – inhibitors of human DNA polymerase eta. recombinant Pol eta, fluorescent DNA replication assay. Potency, µM (doses to about 114 µM), actives largely listed as inhibitors. actives 1.2% (n = 390,000). AID 588591
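Pol eta at 10 nM preincubated with compounds 15 min at room temperature; reaction started with fluorescent substrate (50 nM final) and read kinetically at 0 and 10 min.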
Pol beta inh – inhibitors of human DNA polymerase beta; Pol beta primer extension/strand displacement, fluorescence kinetic; Potency, µM (doses to about 114 µM), actives largely listed as inhibitors; actives 1.3% (n = 340,000); P06746
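Reaction started by 50 nM substrate onto compound-treated Pol beta (10 nM, 15 min preincubation, room temperature); plates read at 0 min and 10 min. Normalized concentration-effect data fitted by four-parameter Hill equation.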
POLI inh – blocks human DNA polymerase iota activity; Pol iota fluorescent replication assay, 10 min; Potency, µM (top dose mostly 115 µM), most hits filed as inhibitors; actives 1% (n = 390,000); AID 588590
Target sequence (Q9UNA4 whole entry, looked up): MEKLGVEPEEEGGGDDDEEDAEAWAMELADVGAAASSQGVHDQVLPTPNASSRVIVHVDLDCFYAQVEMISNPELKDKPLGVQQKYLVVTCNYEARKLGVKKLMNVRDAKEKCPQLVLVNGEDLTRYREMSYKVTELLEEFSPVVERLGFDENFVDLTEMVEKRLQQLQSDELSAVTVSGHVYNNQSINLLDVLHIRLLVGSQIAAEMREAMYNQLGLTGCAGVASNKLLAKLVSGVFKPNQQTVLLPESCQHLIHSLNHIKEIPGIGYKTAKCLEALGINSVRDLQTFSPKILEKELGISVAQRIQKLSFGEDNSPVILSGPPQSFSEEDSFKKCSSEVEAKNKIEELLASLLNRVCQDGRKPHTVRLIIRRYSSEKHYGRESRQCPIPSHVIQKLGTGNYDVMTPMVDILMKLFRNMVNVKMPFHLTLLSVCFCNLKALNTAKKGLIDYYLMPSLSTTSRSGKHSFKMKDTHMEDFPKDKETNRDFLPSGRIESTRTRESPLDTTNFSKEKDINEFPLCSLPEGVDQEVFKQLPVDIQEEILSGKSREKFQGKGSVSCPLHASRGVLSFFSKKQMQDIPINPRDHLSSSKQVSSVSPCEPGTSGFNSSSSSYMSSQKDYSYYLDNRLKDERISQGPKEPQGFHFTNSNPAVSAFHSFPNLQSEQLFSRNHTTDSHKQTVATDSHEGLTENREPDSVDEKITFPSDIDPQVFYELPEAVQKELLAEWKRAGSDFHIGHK
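Pol iota at 10 nM preincubated 15 min with compounds at room temperature; reaction started with fluorescent substrate, 50 nM final. Fluorescence read kinetically at 0 and 10 min; buffer-only wells as negative control.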
TbPGK inh – blocks T. brucei phosphoglycerate kinase; TbPGK coupled GAPDH assay, Kinase-Glo luminescence; actives 79% (n = 500); shares compounds with Pol kappa inh-1; AID 686980; Potency, µM (series often up to 57.5 µM), most hits filed as inhibitors; also: nearly all actives have a fitted effect of over 65% in size
POLI cherry-pick – Human Pol iota inhibitor confirmatory assay; shares compounds with Pol kappa inh-1; Pol iota primer extension, TAMRA/BHQ fluorescence; Potency, µM, most hits filed as inhibitors; actives 77% (n = 1,500); AID 720496
GALK confirm – galactokinase (human) inhibition, confirmation. shares compounds with Pol eta inh-1. purified GALK, Kinase-Glo ATP depletion luminescence. Potency, µM (titrated, usually from 115 µM), actives largely listed as inhibitors. actives 70% (n = 150)
GALK redox cs – generates H2O2 by redox cycling, flagging GALK artifacts; shares compounds with Pol eta inh-1; Phenol red-HRP H2O2 redox cycling, absorbance 600 nm; Potency, µM (series often up to 115 µM), usual class: inhibitors; actives 40% (n = 150)
HEK293 viability – counter-screen for GALK inhibitors: HEK293 cell cytotoxicity; shares compounds with Pol eta inh-1; HEK-293 viability, ATP luminescence (CellTiter-Glo), 24/48 h; Potency, µM (titrated, usually from 46.1 µM), actives largely listed as inhibitors; actives 10% (n = 170); AID 2547
Pol kappa inh-2 – confirmation of human DNA polymerase kappa inhibitors; AID 720501; actives 76% (n = 920); purified Pol-kappa, fluorescent strand-displacement substrate; Potency, µM, most hits filed as inhibitors; shares compounds with Pol eta inh-1
Pol eta inh-2 – confirmation of human DNA polymerase eta inhibitors. Potency, µM, actives largely listed as inhibitors. shares compounds with Pol eta inh-1. actives 64% (n = 2,600). Pol eta primer extension, TAMRA/BHQ fluorescence, 10 min
A number is an active result; – = inactive; ? = inconclusive; · = no result given. Sampled rows, rich in hits. Any-hit rate of the full collection: about 2.8%. Unless noted, calls follow the shape of the dose curve; as a rule, active = well fitted curve in the direction sought with a large enough effect; inconclusive = small, poorly fitted or top-dose-only effect, or another doubt; inactive = no such curve, though single readings can be large; an effect the other way counts as inactive or inconclusive.

SMILES	PI5P4K alpha inh	PI4K2A block	Pol kappa inh-1	Pol eta inh-1	Pol beta inh	POLI inh	POLI cherry-pick	Pol kappa inh-2	Pol eta inh-2	others
CC(=O)Nc1ccc(C(=O)/C=C/c2ccco2)cc1	–	–	45µM	25µM	25µM	?	?	·	38
Cc1ccc(S(=O)(=O)Oc2ccc(/C=C3\N=C(c4cccc(C)c4)OC3=O)cc2)cc1	–	–	–	–	?	–	·	·	·
Cc1ccc(S(=O)(=O)NNC(=O)C(=O)NNS(=O)(=O)c2ccc(C)cc2)cc1	–	–	–	–	?	–	·	·	·
CCN(CC)CCCNC(=O)c1nn(-c2ccc(C)cc2)c(=O)c2c1c1ccccc1n2C	·	–	–	·	–	–	·	·	·
Cn1nc(-c2ccccn2)nc2c(=O)n(C)c(=O)nc1-2	–	-63	–	0.71µM	?	–	·	·	·	TbPGK inh=1.6µM;GALK confirm=2.7µM;GALK redox cs=2.7µM;HEK293 viability=4µM
CCOC(=O)C1(C)CCCN(C(=O)c2ccc3ccccc3c2)C1 (stereo not drawn)	–	–	·	·	·	·	·	·	·
O=C1NNC(c2ccccc2)=N/C1=C\c1ccccc1	–	–	–	–	–	?	·	·	·
NC(=O)N/N=C/c1c(O)ccc2oc3c(c12)CCCC3	–	–	–	–	–	–	·	·	·
Nc1nc2c(s1)CCc1c-2cnn1-c1ccccc1	?	–	–	79µM	?	14µM	24	·	67
CN(C)c1ccc2cc(S(=O)(=O)O)cc(O)c2c1	?	–	32µM	10µM	·	?	?	·	19
O=C(O)CN1C(=O)/C(=C/C=C/c2ccccc2)SC1=S	–	–	–	–	–	?	·	·	·
COc1cc(/C=N/N2C(=O)CSC2=S)cc(Br)c1O	-75	–	40µM	25µM	35µM	?	?	38	67
CC(C)=CCC/C(C)=C/CC/C(C)=C/CC/C(C)=C/CC1=C(C)C(=O)c2ccccc2C1=O	–	–	–	–	–	–	·	·	·
COc1ccc(NS(=O)(=O)c2ccc3c(c2)[C@H]2C=CC[C@H]2[C@@H](c2ccc(C(=O)O)cc2)N3)cc1	-65	–	10µM	2.8µM	20µM	?	24	2.4	9.5	TbPGK inh=18µM
O=C(COc1ccccc1C(=O)N/N=C\c1ccc(O)c(O)c1)N/N=C/c1ccc(O)c(O)c1	-73	–	0.71µM	–	0.28µM	–	0.42	·	0.34	TbPGK inh=0.29µM
